Assay results reported in PubChem BioAssay AID1645882 (National Center for Advancing Translational Sciences (NCATS), 2021).
“And” between values parts separate entries of the source, which are not always exact repeats. Equal entries are not always repeated. About 120 (0.75%) of roughly 16,000 compounds were called active. Where a call stands in place of a potency, no number is given. Not shown: some 4% with an inconclusive outcome. Only a selection was taken, and actives are over-represented in it overall. A number with no mark means an inactive call. Calls come from the whole dose curve; as a rule, active = well fitted inhibition curve with a large enough effect; inconclusive = small, poorly fitted or top-dose-only effect; inactive = no such curve, though single readings can be large or run the other way. *1 amine or outer side, *2 acyl side, *3 side chain or, on linkers, in order; H or OH if unused. Where a SMILES comes first, the peptide text is derived from it. Bridges are numbered along the chain shown (N, C = ends). [ ]: non-standard residue; d: D form. The star is where a group is joined. X6 = NC1=N[C@@H](O)C[C@H]([C@H](N[*:1])C(=O)[*:2])N1; ΔAla(3-NHCONH2) = NC(=O)NC=C(N)C(=O)O; β3hOrn = NCCC[C@H](N)CC(=O)*; Dap = NC[C@H](N)C(=O)O

molecular target: Rap guanine nucleotide exchange factor 3 (Homo sapiens) (UniProt O95398); experiment: Validation qHTS for antagonist of cAMP-regulated guanine nucleotide exchange factor 3 (EPAC1); conditions: EPAC1 Rap1B-BODIPY-GDP exchange, fluorescence; series mostly up to 150 µM; note: nearly all actives have a fitted effect of over 75% in size
Sequence (O95398 whole entry, looked up): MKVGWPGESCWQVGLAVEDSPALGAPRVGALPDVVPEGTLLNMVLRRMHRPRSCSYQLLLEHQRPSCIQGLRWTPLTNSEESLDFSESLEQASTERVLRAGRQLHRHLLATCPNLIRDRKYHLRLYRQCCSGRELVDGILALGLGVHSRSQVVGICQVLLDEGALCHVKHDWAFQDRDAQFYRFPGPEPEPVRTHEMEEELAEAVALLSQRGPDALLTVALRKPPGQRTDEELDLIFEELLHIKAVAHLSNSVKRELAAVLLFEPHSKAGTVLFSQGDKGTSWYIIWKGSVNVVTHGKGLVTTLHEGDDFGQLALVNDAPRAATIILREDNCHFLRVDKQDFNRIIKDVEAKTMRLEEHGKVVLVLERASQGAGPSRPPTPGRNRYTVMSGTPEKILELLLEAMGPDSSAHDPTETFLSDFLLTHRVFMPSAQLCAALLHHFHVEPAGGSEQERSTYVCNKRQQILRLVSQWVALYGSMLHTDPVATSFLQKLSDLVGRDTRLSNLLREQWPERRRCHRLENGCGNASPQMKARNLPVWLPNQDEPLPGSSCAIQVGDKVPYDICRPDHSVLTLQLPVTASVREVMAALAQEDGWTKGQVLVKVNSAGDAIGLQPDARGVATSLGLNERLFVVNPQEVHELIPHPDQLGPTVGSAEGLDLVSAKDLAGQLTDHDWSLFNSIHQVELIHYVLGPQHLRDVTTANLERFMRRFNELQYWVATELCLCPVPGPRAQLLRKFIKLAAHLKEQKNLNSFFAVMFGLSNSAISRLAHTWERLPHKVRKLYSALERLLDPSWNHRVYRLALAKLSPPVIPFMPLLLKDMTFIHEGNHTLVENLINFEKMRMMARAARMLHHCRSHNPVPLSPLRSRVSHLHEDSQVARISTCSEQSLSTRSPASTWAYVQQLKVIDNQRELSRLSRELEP
Source text: Assay Provider (PI): Xiaodong Cheng Ph.D.
The University of Texas Medical Branch, […], TX
In multi-cellular eukaryotic organisms, the effects of cAMP are transduced by two ubiquitously-expressed intracellular cAMP receptors, the classic protein kinase A/cAMP-dependent protein kinase (PKA/cAPK) and the more recently discovered exchange protein directly activated by cAMP/cAMP-regulated guanine nucleotide exchange factor (EPAC/cAMP-GEF). Both PKA and EPAC are ubiquitously expressed in all tissues, and an increase in intracellular cAMP levels will lead to the activation of both PKA and EPAC. Therefore, careful dissections of the individual role and relative contribution of EPAC and PKA within the overall cAMP signaling in various model systems are critical for further elucidating the mechanism of cAMP signaling. To date no EPAC-specific antagonists and agonist, as well as isoform-specific agonists have been reported, and developing EPAC-specific pharmacological probes to determine the physiological functions that EPAC play in the overall cAMP-mediated signaling remains a major challenge within the research field. Furthermore, identified regulators of EPAC may lead to new mechanism-based therapeutic strategies specifically targeting the EPAC / cAMP-signaling components as EPAC has been implicated to play important roles in major human pathological conditions such as diabetes, heart disease, and cancer.
This qHTS will be used to screen the Molecular Libraries Small Molecule Repository (MLSMR) as a concentration-titration series using the NCGC unique quantitative screening (qHTS) platform to find activators for EPAC1. In addition, this assay will also be used as a counterscreen for the EPAC2 qHTS. This fluorescent based assay is developed and validated for EPAC1 that measures exchange using EPAC effector Rap1 complex with BODIPY-GDP, a GDP analog with a tethered fluorophores. Activators are identified by monitoring the change in fluorescence signal as the exchanged free BODIPY-GDP has a reduced fluorescence compared to Rap1-bound BODIPY-GDP. Increase in signal (activation) is the desired outcome for the EPAC1 agonist while no activity in this assay is desired for the EPAC2 agonist counterscreen.
[1] de Rooij, J., Zwartkruis, F. J., Verheijen, M. H., Cool, R. H., Nijman, S. M., Wittinghofer, A., and Bos, J.L. (1998) Nature 396, 474-477.
Briefly, three uL of reagents (100 nM EPAC1, 250 nM RAP1B-BODIPY-GDP, 50 uM GDP) were dispensed into a 1536-well Greiner black solid-bottom medium binding assay plate. Controls and test compounds (23 nL) were transferred to the plate via a Kalypsys pin tool equipped with a 1536-pin array. The plates were centrifuged at 1,000 rpm for 15 seconds followed by 5 minute incubation at room temperature. The assay plates were read at 5 minute intervals for 30 minutes in the ViewLux plate reader using 480nm excitation and 540nm emission filters. The results were normalized to the […] positive control ATA and DMSO.
Potency is the fitted concentration of half-maximal effect.

SMILES	Potency	activity change, negative = inhibition
Cc1cc(-c2ccnc(-n3ncc(C(=O)NCCc4cccnc4)c3C)n2)c(C)s1	inactive	
Nc1c(S(=O)(=O)O)cc(Nc2ccc(Nc3nc(Cl)nc(Nc4ccc(S(=O)(=O)O)cc4)n3)c(S(=O)(=O)O)c2)c2c1C(=O)c1ccccc1C2=O	22.4 µM (active)	
c1cncc(CNc2nc(-c3ccc4c(c3)OCO4)nc3ccccc23)c1	inactive	
CCCCCCCCCCCCCCCCC(C(=O)O)C(O)(CC(=O)O)C(=O)O (stereo unspecified)	35.5 µM (active)	
CN1CCN(c2ncc3nc(-c4ccccc4)c(=O)n(CCC#N)c3n2)CC1	inactive	
CCCCCCCCCCCCCCCC[N+](C)(C)Cc1ccccc1	112 µM (active)	
CCOc1cc(OCC)c(C(=O)CCC(=O)O)cc1OCC	inactive	
Cc1cc2c(C(C)C)c(O)c(O)c(C=O)c2c(O)c1-c1c(C)cc2c(C(C)C)c(O)c(O)c(C=O)c2c1O	50.1 µM (active) and 39.8 µM (active) and 79.4 µM (active)	
O=C(c1cnccn1)N1CCC2(CCCN(Cc3nccs3)C2)CC1	inactive	
Cc1c(C)c2c(c(C)c1O)CCC(C)(COc1ccc(CC3SC(=O)NC3=O)cc1)O2 (stereo unspecified)	100 µM (active)	
CC(Oc1ccccc1)C(=O)NCC1Cc2cc(F)cc(-c3ccccn3)c2O1 (stereo unspecified)	inactive	
Cc1ccc(-c2ccnc(-n3ncc(C(=O)NCCN4CCOCC4)c3C3CC3)n2)o1	inactive	
COC(=O)C[C@H]1c2ccccc2S(=O)(=O)N1Cc1ccc(OC)cc1	inactive	
NC(C(=O)O)c1cc(O)c(Cl)c(O)c1 (stereo unspecified)	56.2 µM (active)	
CC(O)c1nc2ccccc2[nH]1 (stereo unspecified)	inactive	
CC(=O)[C@H](CC(C)C)NC(=O)[C@@H](CC(C)C)NC(=O)[C@H](CC(C)C)NC(=O)OCc1ccccc1	inactive	
COc1ccc(SC[C@H](C)CN2CC[C@H](C(C)(C)C)CCC2=O)cc1	inactive	
C=C1c2c(Cl)ccc(O)c2C(O)=C2C(=O)[C@]3(O)C(O)=C(C(N)=O)C(=O)C(N(C)C)C3C(O)C12 (stereo partly specified)	inactive	
O=C1c2c(O)cccc2[C@H]([C@@H]2O[C@H](CO)[C@@H](O)[C@H](O)[C@H]2O)c2cc(CO)cc(O)c21	inactive	

SMILES	Potency	activity change, negative = inhibition
Cn1cccc1C(=O)N1CCC[C@@]2(CCN(c3ncccn3)C2)C1	inactive	
N[C@H](C(=O)O)c1cc(O)cc(O)c1	inactive	
NC1=NC2C(N=C(Br)N2[C@@H]2O[C@H]3COP(=O)(O)O[C@@H]3[C@@H]2O)C(=O)N1 (stereo partly specified)	inactive	
COc1cc2c(cc1OC)C1C(=O)c3ccc4c(c3OC1CO2)C=CC(C)(C)O4 (stereo unspecified)	inactive	
O=C(c1cccc(F)c1)N1CCC2(CCCN(c3ccncc3)C2)CC1	inactive	
NC(C(=O)O)c1cc(O)cc(O)c1 (stereo unspecified)	inactive	
N#C/C(=C\c1ccc(O)c(O)c1)C(=O)c1ccc(O)c(O)c1	inactive	
N[C@@H](Cc1ccc(O)c(I)c1)C(=O)O	inactive	
CCCCCCCCCCCCC(C(=O)O)C(C)C(=O)O (stereo unspecified)	inactive	
Nc1cc(N)cc(N)c1	44.7 µM (active)	
Cc1c(C(=O)N(C)CC2CCCN(C)C2)cnn1-c1nccc(-c2ccco2)n1 (stereo unspecified)	inactive	
CC1(COc2ccc(C[C@H]3SC(=O)NC3=O)cc2)CCCCC1	89.1 µM (active)	
CCCc1c(OCCCCc2nn[nH]n2)ccc(C(C)=O)c1O	inactive	
COc1ccc(C(=O)CC(=O)c2ccc(C(C)(C)C)cc2)cc1	79.4 µM (active)	
CCC(C(=O)NC(N)=O)c1ccccc1 (stereo unspecified)	inactive	
Cc1nc(NCc2cccc3c2OCO3)sc1-c1ccn(CC2CCCN(C)C2)n1 (stereo unspecified)	inactive	
Cc1cccc(/C=C/c2cccs2)n1	inactive	
Cc1c(-c2ccccc2)oc2cc(O)ccc2c1=O	inactive	
O=C1c2c(O)cccc2[C@@H]([C@@H]2O[C@H](CO)[C@@H](O)[C@H](O)[C@H]2O)c2cc(CO)cc(O)c21	inactive	

SMILES	Potency	activity change, negative = inhibition
C=C1c2cccc(O)c2C(O)=C2C(=O)[C@]3(O)C(O)=C(C(N)=O)C(=O)[C@@H](N(C)C)[C@@H]3[C@@H](O)[C@H]12	31.6 µM (active)	
CCCCCCCCCCCCN1[C@@H](CC(=O)O)c2cc(C(F)(F)F)ccc2S1(=O)=O	89.1 µM (active)	
CC(C)(C)OC(=O)NS(=O)(=O)NOCc1ccccc1	inactive	
CCCCCCCC/C=C\C/C=C\C/C=C\CCCC(=O)O		9.96% [at 15.3 µM]
O=C(Nc1ccc(/C=C/c2ccc(NC(=O)c3cc(S(=O)(=O)O)c4cccnc4c3O)cc2S(=O)(=O)O)c(S(=O)(=O)O)c1)c1cc(S(=O)(=O)O)c2cccnc2c1O	44.7 µM (active)	
NCCC[C@H](N)CC(=O)N[C@H]1CNC(=O)[C@H]([C@H]2C[C@H](O)N=C(N)N2)NC(=O)C(=CNC(N)=O)NC(=O)[C@H](CO)NC(=O)[C@H](CO)NC1=O (β3hOrn-[Dap]SS[ΔAla(3-NHCONH2)][X6]; lactam 1-C)	inactive	
COc1ccccc1CNc1nc(-c2ccc(N(C)C)cc2)nc2ccccc12	inactive	
CC1COC2=C1C(=O)C(=O)c1c2ccc2c1CCCC2(C)C (stereo unspecified)	inactive	
CC(=O)Oc1cc(OC(C)=O)c2c(c1)OC(c1ccc(OC(C)=O)c(OC(C)=O)c1)C(OC(C)=O)C2 (stereo unspecified)	inactive	
Cc1c(C(=O)N(C)C(C)C)sc2ncnc(NCCCN3CCOCC3)c12	inactive	
CC(=O)Oc1c(-c2ccccc2)oc2c(CC=C(C)C)c3c(c(OC(C)=O)c2c1=O)C=CC(C)(C)O3	inactive	
CC(C)C[C@@H](CO)N1CCN(Cc2ccccc2)CCC1=O	inactive	
Cc1ccc2c(c1)CN(CCC(=O)NCc1cc(C)n(C)n1)CC(C)O2 (stereo unspecified)	inactive	
COc1ccc(CNc2ncnc3ccc(-c4ccc(N(C)C)cc4)cc23)c(OC)c1	inactive	
Oc1ccc(C2Oc3cc(O)cc(O)c3CC2O)cc1 (stereo unspecified)	inactive	
Oc1cc(O)c2c(c1)OC(c1cc(O)c(O)c(O)c1)C(O)C2 (stereo unspecified)	inactive	
O=S1(=O)CCO[C@H]2CCCC[C@@H]2N1Cc1ccccc1Br	inactive	
CN(C)c1ccc(/C=C/c2ccnc3c(-c4ccccc4)cccc23)cc1	inactive	
